In PubChem BioAssay (Tox21):
Results filed as inconclusive are left out. Calls of active or inactive are those of the source. Unless noted, the call rests on the fitted dose curve; in most records, active means well fitted curve in the direction sought with a large enough effect in the repeat runs; inconclusive means weak or mixed curves; inactive means no such curve, though single readings can be large; an effect the other way counts as inactive or inconclusive.

How the values were obtained:
[1] = qHTS assay to identify small molecule antagonists of the estrogen related receptor signaling pathway with the pleiotropic PPARgamma coactivator (PGC) from Tox21 10K library - cell viability counter screen (AID 1224840; active means well fitted cell-killing curve with a large enough effect in the repeat runs, not every such curve was filed as active; further: nearly all actives have a fitted effect of over 40% in size)
Procedure, shortened: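 Here the PGC/ERR cells serve as a cytotoxicity control: they are exposed to compounds for 17.5 hours at 37 C, and live-cell signal is quantified using CellTiter-Fluor fluorescence.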

[2] = qHTS assay to identify small molecule antagonists of the estrogen related receptor signaling pathway with the pleiotropic PPARgamma coactivator (PGC) from Tox21 10K library (AID 1224841; call rule not given here; further: actives are mostly falling curves and most rising ones were filed inactive; nearly all actives have a fitted effect of over 50% in size)
Procedure, shortened: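 Each well held 2,000 PGC/ERR cells, pre-incubated six hours (37 C, 5% CO2). Test substances in DMSO were added by pin tool and left for 18 h at 37 C before luciferase detection by One-Glo.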

[3] = qHTS assay to identify small molecule agonists of the estrogen related receptor signaling pathway with the pleiotropic PPARgamma coactivator (PGC) from Tox21 10K library (AID 1224842); further: nearly all actives have a fitted effect of over 15% in size
Procedure, shortened: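 Luminescence from One-Glo (30 min, room temperature) measured after PGC/ERR cells had 18 h at 37 C with pinned compound (23 nL in DMSO). Cells had been seeded at 2,000 per well and pre-incubated 6 h.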

[4] = qHTS assay to identify small molecule agonists of the hypoxia (HIF-1) signaling pathway - cell viability counter screen (AID 1224844; calls by dose curve; further: nearly all actives have a fitted effect of over 50% in size)
Procedure, shortened: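 Multiplexed with the HRE beta-lactamase assay, this viability read used CellTiter-Glo luminescence (30 min, RT) on HRE-bla ME-180 cells treated 17 hrs with compounds in 0.5% dialyzed FBS medium.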

[5] = qHTS assay to identify small molecule agonists of the hypoxia (HIF-1) signaling pathway (AID 1224846; active means well fitted activation curve with a large enough effect in the signal ratio in the repeat runs, not every such curve was filed as active; the % refers to the signal ratio)
Procedure, shortened: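 Hypoxia-pathway activation was scored as increased beta-lactamase from an HRE-controlled reporter in ME-180 cells; plated at 2,000 cells per well with 0.5% dialyzed FBS, they were exposed 17 hrs to compounds and then given CCF4-AM.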

[6] = qHTS assay to identify small molecule agonists of H2AX - cell viability counter screen (AID 1224847; calls by dose curve;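 further: wild-type CHO-K1 cells; top concentration of the series differs between compounds; nearly all actives have a fitted effect of over 30% in size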)
Procedure, shortened: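 Counter-screen for viability: CellTiter-Glo ATP luminescence read after 3 h compound treatment (15-point titration, 0.76% DMSO final) of CHO-K1 cells at 37C, with 30 min room-temperature reagent incubation.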

[7] = qHTS assay to identify small molecule antagonists of the estrogen related receptor (ERR) signaling pathway from Tox21 library (AID 1224848); further: nearly all actives have a fitted effect of over 50% in size
Procedure, shortened: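 Antagonist-mode screen of the Tox21 10K library in an NTP-provided ERR reporter cell line; 18 h compound exposure at 37 C, luminescence measured with ONE-Glo.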

[8] = qHTS assay to identify small molecule agonists of the estrogen related receptor (ERR) signaling pathway from Tox21 library (AID 1224849; calls by dose curve; further: nearly all actives have a fitted effect of over 15% in size); details: ERR reporter cell line, ONE-Glo luciferase, 18 h; at 92.4 µM (top of the series) unless noted
Procedure, shortened: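 Six hours post-seeding at 37 C/5% CO2, ERR cells receive DMSO-solubilised compounds; after 18 h at 37 C, ONE-Glo reagent is applied and luminescence recorded.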

[9] = qHTS RealTime-Glo MT Cell Viability Assay in HepG2 cells - 24 hour (AID 1224867); further: nearly all actives have a fitted effect of over 50% in size
Procedure, shortened: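 Viability was tracked continuously by NanoLuc luminescence from prosubstrate reduced by living HepG2 cells, at successive time points over 40 h of compound exposure. Cells with reagent were preincubated 5 h at 37 °C before compound addition.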

[10] = qHTS RealTime-Glo MT Cell Viability Assay in HEK293 cells - 32 hour (AID 1224868); further: nearly all actives have a fitted effect of over 50% in size; further: potency means the concentration at half of the fitted maximal effect
Procedure, shortened: (§1)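 Viability tracked continuously by luminescence as live cells reduce a prosubstrate for NanoLuc; HEK293 cells preincubated 5 h, compound-treated at 37 C, and read at 0, 8, 16, 24, 32 and 40 h.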

[11] = A CellTox Green Cytotoxicity Assay to monitor cytotoxicity in HEK293 cells - 0 hour (AID 1224869); further: nearly all actives have a fitted effect of over 50% in size
Procedure, shortened: (§2)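 Seeding of HEK293 cells together with cytotoxicity dye preceded a 5 h incubation at 37 C/5% CO2. Test compounds in DMSO were then added and fluorescence monitored across 40 h.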

[12] = qHTS RealTime-Glo MT Cell Viability Assay in HepG2 cells - 40 hour (AID 1224870); further: nearly all actives have a fitted effect of over 50% in size
Procedure, shortened: (§3)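 Real-time viability: cells seeded at 600 per well together with NanoLuc and cell-permeant prosubstrate, compounds added after 5 h incubation. Luminescence tracked at 0, 8, 16, 24, 32 and 40 h of exposure.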

[13] = A CellTox Green Cytotoxicity Assay to monitor cytotoxicity in HEK293 cells - 40 hour (AID 1224871); further: nearly all actives have a fitted effect of over 45% in size
Procedure, shortened: as §2

[14] = qHTS RealTime-Glo MT Cell Viability Assay in HEK293 cells - 16 hour (AID 1224872); further: nearly all actives have a fitted effect of over 50% in size; further: potency means the concentration at half of the fitted maximal effect
Procedure, shortened: as §1

[15] = qHTS RealTime-Glo MT Cell Viability Assay in HepG2 cells - 8 hour (AID 1224873); further: nearly all actives have a fitted effect of over 55% in size
Procedure, shortened: as §3

[16] = qHTS RealTime-Glo MT Cell Viability Assay in HEK293 cells - 40 hour (AID 1224874); details: RealTime-Glo luminescence; max response: active compounds read low; further: nearly all actives have a fitted effect of over 50% in size; further: potency means the concentration at half of the fitted maximal effect
Procedure, shortened: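 Tox21 screen in HEK293 using RealTime-Glo MT chemistry, with cells and reagent co-dispensed. Luminescence proportional to viable cell number was captured at intervals during 40 h compound exposure at 37 C.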

[17] = A CellTox Green Cytotoxicity Assay to monitor cytotoxicity in HepG2 cells - 16 hour (AID 1224876); further: nearly all actives have a fitted effect of over 45% in size
Procedure, shortened: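 Nonlytic assay: viable cells exclude the dye, so fluorescence scales with cell death. HepG2 at 600 cells/well, compounds added after 5 h, signal read across 40 h.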

[18] = target: Thyrotropin receptor (Homo sapiens) (UniProt P16473); assay: qHTS assay to identify small molecule agonists of the thyroid stimulating hormone receptor (TSHR) signaling pathway (AID 1224843; calls by dose curve; further: nearly all actives have a fitted effect of over 45% in size)
Procedure, shortened: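 Screening of the Tox21 10K collection used HEK293 cells engineered with TSHR at 800 cells per well. After a 30-min room-temperature compound exposure, HTRF cAMP reagents were added and fluorescence recorded 1 h later.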

[19] = qHTS assay to identify small molecule agonists of H2AX (AID 1224845; active means well fitted activation curve with a large enough effect in the signal ratio in the repeat runs, not every such curve was filed as active; the % refers to the signal ratio)
Procedure, shortened: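 Phospho-H2AX Ser139 measured by HTRF (ex 320 nm; em 665 and 620 nm) after 24 hr antibody incubation. Compounds, 15 concentrations, 0.76% DMSO, were applied to CHO-K1 cells for 3hr at 37C before lysis.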

[20] = A CellTox Green Cytotoxicity Assay to monitor cytotoxicity in HEK293 cells - 24 hour (AID 1224875); further: nearly all actives have a fitted effect of over 45% in size
Procedure, shortened: as §2
On the % scale 0 is the no-effect control and ±100 the full control effect.

Chain of Thyrotropin receptor (Homo sapiens) (P16473 whole entry, looked up): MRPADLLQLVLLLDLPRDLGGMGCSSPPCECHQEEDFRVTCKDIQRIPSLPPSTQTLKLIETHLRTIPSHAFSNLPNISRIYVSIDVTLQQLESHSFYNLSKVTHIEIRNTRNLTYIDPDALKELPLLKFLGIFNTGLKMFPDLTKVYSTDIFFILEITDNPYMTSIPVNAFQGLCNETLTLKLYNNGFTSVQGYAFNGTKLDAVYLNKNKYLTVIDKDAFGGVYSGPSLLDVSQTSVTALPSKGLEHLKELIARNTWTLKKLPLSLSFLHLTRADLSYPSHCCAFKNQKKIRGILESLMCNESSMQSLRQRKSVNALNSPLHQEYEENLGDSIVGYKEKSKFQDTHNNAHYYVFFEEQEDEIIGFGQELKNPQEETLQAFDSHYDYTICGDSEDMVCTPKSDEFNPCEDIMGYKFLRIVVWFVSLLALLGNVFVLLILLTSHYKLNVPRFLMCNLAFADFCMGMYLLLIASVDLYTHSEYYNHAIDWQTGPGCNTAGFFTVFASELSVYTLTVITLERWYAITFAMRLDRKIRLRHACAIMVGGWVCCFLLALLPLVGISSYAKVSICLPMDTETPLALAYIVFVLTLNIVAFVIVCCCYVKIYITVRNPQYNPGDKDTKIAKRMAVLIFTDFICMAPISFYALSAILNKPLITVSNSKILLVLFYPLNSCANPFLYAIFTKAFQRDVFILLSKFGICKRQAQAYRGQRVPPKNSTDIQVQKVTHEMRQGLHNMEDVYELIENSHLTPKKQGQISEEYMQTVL

CCCC(=O)OCCC(C)CCC=C(C)C (stereo unspecified)
inactive: outcome [1] | outcome [2] | outcome [3] | outcome [4] | outcome [5] | outcome [6] | Potency [7] | activity change, positive = activation [8] -4.9% | outcome [9] | Potency [10] | Potency [11] | outcome [12] | Potency [13] | Potency [14] | outcome [15] | max response [16] 0.963% | Potency [17]

Nc1nc(-c2ccccc2)c(Br)c(=O)[nH]1
inactive: outcome [1] | outcome [3] | outcome [18] | outcome [4] | outcome [19] | outcome [5] | outcome [6] | Potency [7] | activity change, positive = activation [8] -6.57% [at 42.5 µM] | outcome [9] | Potency [10] | Potency [11] | outcome [12] | Potency [14] | outcome [15] | max response [16] -3.06% | Potency [17]

CC/C=C\CCOC(=O)c1ccccc1O
inactive: outcome [1] | outcome [2] | outcome [3] | outcome [19] | outcome [5] | Potency [7] | activity change, positive = activation [8] 2.25% | outcome [9] | Potency [10] | Potency [11] | outcome [12] | Potency [14] | outcome [15] | max response [16] 19.1%

COc1nc(N)nc2nc[nH]c12
inactive: outcome [1] | outcome [3] | outcome [18] | outcome [4] | outcome [19] | outcome [5] | outcome [6] | Potency [7] | activity change, positive = activation [8] 0.367% | outcome [9] | Potency [10] | Potency [11] | outcome [12] | Potency [13] | outcome [15] | max response [16] -26% | Potency [20] | Potency [17]

CCCCCCCCCCOC(C)=O
inactive: outcome [1] | outcome [18] | outcome [4] | outcome [19] | outcome [5] | outcome [6] | outcome [9] | Potency [10] | Potency [11] | outcome [12] | Potency [13] | Potency [14] | outcome [15] | max response [16] 0.865% | Potency [20] | Potency [17]

CCC(=O)c1c(O)cc(O)cc1O
inactive: outcome [1] | outcome [3] | outcome [18] | outcome [4] | outcome [19] | outcome [5] | outcome [6] | activity change, positive = activation [8] -13.5% [at 42.5 µM] | outcome [9] | Potency [10] | Potency [11] | outcome [12] | Potency [14] | outcome [15] | max response [16] 11.1% | Potency [20] | Potency [17]

CC1c2ccccc2CN1NC(=O)c1ccc(Cl)c(S(N)(=O)=O)c1 (stereo unspecified)
inactive: outcome [1] | outcome [3] | outcome [18] | outcome [4] | outcome [19] | outcome [5] | outcome [6] | Potency [7] | activity change, positive = activation [8] 3.24% [at 42.5 µM] | outcome [9] | Potency [10] | Potency [11] | outcome [12] | Potency [13] | Potency [14] | outcome [15] | max response [16] -0.0255% | Potency [20] | Potency [17]

Cn1nnc2c(C(N)=O)ncn2c1=O
inactive: outcome [1] | outcome [2] | outcome [3] | outcome [4] | outcome [5] | outcome [6] | Potency [7] | activity change, positive = activation [8] -0.988% [at 42.5 µM] | outcome [9] | Potency [10] | Potency [11] | outcome [12] | Potency [13] | Potency [14] | outcome [15] | max response [16] 3.79% | Potency [20] | Potency [17]

O=Cc1ccccc1Cl
inactive: outcome [1] | outcome [2] | outcome [3] | outcome [5] | outcome [6] | Potency [7] | activity change, positive = activation [8] 4.09% | Potency [10] | outcome [12] | outcome [15] | max response [16] 4.59% | Potency [17]

COc1cc2c(cc1OC)C(=O)C(CC1CCN(Cc3ccccc3)CC1)C2 (stereo unspecified)
active: Potency [10] 21.3 µM | Potency [14] 21.3 µM | Potency [16] 23.9 µM
inactive: outcome [1] | outcome [2] | outcome [18] | outcome [4] | outcome [19] | outcome [5] | outcome [6] | Potency [7] | activity change, positive = activation [8] 2.42% [at 42.5 µM] | outcome [9] | Potency [11] | outcome [12] | outcome [15] | Potency [20] | Potency [17]

CCCCCCCCCCCCCBr
inactive: outcome [1] | outcome [2] | outcome [3] | outcome [4] | outcome [19] | outcome [5] | outcome [6] | Potency [7] | activity change, positive = activation [8] 3.01% | outcome [9] | Potency [11] | outcome [12] | outcome [15] | Potency [20] | Potency [17]

CCC(=O)CC
inactive: outcome [1] | outcome [2] | outcome [3] | outcome [4] | outcome [19] | outcome [5] | outcome [6] | Potency [7] | activity change, positive = activation [8] 4.37% | outcome [9] | Potency [10] | Potency [11] | outcome [12] | Potency [13] | Potency [14] | outcome [15] | max response [16] 4.81% | Potency [20] | Potency [17]

CC(O)COC(C)(C)C (stereo unspecified)
inactive: outcome [1] | outcome [18] | outcome [4] | outcome [19] | outcome [5] | outcome [6] | outcome [9] | Potency [10] | Potency [11] | outcome [12] | Potency [13] | Potency [14] | outcome [15] | max response [16] 7.99% | Potency [20] | Potency [17]

CN(C)CCCO[C@@H]1[C@H]2OC(C)(C)O[C@H]2O[C@@H]1C(O)CO (stereo partly specified)
inactive: outcome [1] | outcome [2] | outcome [3] | outcome [4] | outcome [19] | outcome [6] | Potency [7] | activity change, positive = activation [8] 6.19% [at 42.5 µM] | Potency [10] | Potency [11] | Potency [13] | Potency [14] | outcome [15] | max response [16] 0.847% | Potency [20] | Potency [17]

OC[C@@H](O)C(O)[C@@H](O)CO (stereo partly specified)
inactive: outcome [1] | outcome [2] | outcome [3] | outcome [4] | outcome [19] | outcome [5] | outcome [6] | Potency [7] | activity change, positive = activation [8] 9.91% | outcome [9] | Potency [10] | Potency [11] | outcome [12] | Potency [13] | Potency [14] | outcome [15] | max response [16] -0.153% | Potency [20] | Potency [17]
